Our source for the Percent Effect values is ChEMBL document CHEMBL3988442, “University of Dundee, Small-Polar-MMV Screening Library” (2021).

Each structure is given as a SMILES string.

The test addresses AMP-activated protein kinase, AMPK (Homo sapiens) (UniProt P54646+O43741+P54619+Q9UGJ0+Q9Y478+Q13131+Q9UGI9). The test is described as follows: AMP-dependent Kinase enzyme assay. An in vitro enzyme assay that detects ADP turnover that is directly proportional to AMPK activity. This uses naive AMPK that is activated during the assay with MK-8722. The class given is functional. The note with it: 30 µM. Further details: scale not given: direction of the effect not stated beside the values.
Turning to `Cc1cccnc1NC(=O)c1ccc(F)c(S(=O)(=O)N2CCC2)c1`, the Percent Effect was -5.84%.

In the case of `Cc1nnc(-c2cccc(C#N)c2)n1C1CCN(C2CC2)C1=O` (centres undefined), the Percent Effect was -1.74%.

`CC(NCc1nnc2n1CCCC2)c1nc(Cc2ccccc2)no1` (centres undefined): the Percent Effect was -1.56%.

For the compound `CC1CN(C)CCN1C(=O)c1cccn1Cc1ccncc1` (centres undefined), the Percent Effect was 1.97%.

As for `CC(C)C1C(=O)NCCN1C(=O)CCCc1nc(C(C)(C)C)no1` (centres undefined), the Percent Effect was -5.25%.

For the compound `O=C(Nc1ccc(F)cc1F)NC1(CO)CCOCC1`, the Percent Effect was determined as 4.61%.

For the compound `N#Cc1ccc(CN(CC(N)=O)Cc2cccc(F)c2)cc1`, the Percent Effect is -6%.

For `CC(C)(C)c1n[nH]cc1CNC1CCC(C(F)(F)F)CC1` (centres undefined), the Percent Effect was found to be 3.78%.

For `CC(=O)N[C@H]1CN(S(=O)(=O)N(C)Cc2ccccc2)C[C@@H]1C1CC1`, the Percent Effect turned out to be 1.32%.

With `COc1ccc(C2(C(=O)N3CC(c4cccnc4)C3)CC2(C)C)cc1` (centres undefined), the Percent Effect was -5.88%.

For `CCN(C)S(=O)(=O)N1CCC(C(O)c2ccc(Cl)cc2)CC1` (centres undefined), the Percent Effect is 1.46%.

As to `CN(Cc1ccc(C#N)cc1)CC1CCS(=O)(=O)C1` (centres undefined), the Percent Effect came to 7.17%.

In the case of `CC(C)N(Cc1ccccn1)C(=O)CN(C)C(=O)c1cccs1`, the Percent Effect is 10.8%.

Take `CN1CC(C(=O)NCc2ccc(Br)cc2F)CC1=O` (centres undefined): the Percent Effect was 8.64%.

Turning to `Cc1ccnn1CCN1CCCC2(CCC(=O)N(C3CCCC3)C2)C1` (centres undefined), the Percent Effect amounted to 15.1%.

Consider `O=C(Nc1ccc(Br)cc1F)c1ccc(N2CCCCC2)nn1`, for which the Percent Effect came to 1.92%.

`COc1ccc(Cn2c(Cc3c(C)n[nH]c3C)n[nH]c2=O)cc1`: the Percent Effect is -5.3%.

For the compound `NC(=O)C1CCN(c2ccc(C(=O)N3CCc4ccccc43)cn2)C1` (centres undefined), the Percent Effect was 6.03%.

For the compound `O=S(=O)(NCCCn1cncn1)c1ccc2c(c1)CCCC2`, the Percent Effect came to 6.33%.

Take `CC(=O)N1CCC(NC(=O)CN2CCCc3c(C)ccc(F)c32)CC1`: the Percent Effect came out at 5.92%.

In the case of `CCOc1cccc(C(C(=O)O)N(C)Cc2cc(C)no2)c1` (centres undefined), the Percent Effect was found to be 7.67%.

For the compound `O=C(NCCN1CCNC1=O)c1cnc(-c2cccnc2)nc1`, the Percent Effect came to 6.47%.

Take `CC(C)(C)NC(=O)CNc1ncccn1`: the Percent Effect is 91.2%.

On to `CCOC(=O)C1(O)CCN(C(=O)Nc2cccc(F)c2)CC1`, for which the Percent Effect is -1.01%.

Turning to `CSCC(C)(O)CNS(=O)(=O)c1cccc(Cl)c1` (centres undefined), the Percent Effect is -5.75%.

With `COCC(=O)N1CCN(C(C)c2ncc(-c3ccccc3)o2)CC1` (centres undefined), the Percent Effect came to 2.58%.

As for `Cc1nonc1CNC(=O)C(C)Oc1ccccc1F` (centres undefined), the Percent Effect turned out to be 5.55%.

On to `CN(CC(=O)Nc1ccccc1)C(=O)CN(C)c1ccc(Cl)cn1`, for which the Percent Effect was determined as 2.82%.

With `Cc1nn(CCC(=O)NC2CCCOC2)c(C)c1C` (centres undefined), the Percent Effect was found to be 12.2%.

Turning to `CC(C)[C@@H]1CN(c2ccc(F)cn2)C[C@H]1NS(C)(=O)=O`, the Percent Effect was -3.59%.

On to `CCn1cnnc1CCNS(=O)(=O)N1CCCC1c1ccco1` (centres undefined), for which the Percent Effect was -10.7%.

With `CN(Cc1nc2ccccc2[nH]1)C(=O)CN(C)c1ccccc1`, the Percent Effect is -1.06%.

As to `COc1cc(Cl)cc(CN2CCCC(N3CCCC3)C2)c1OC` (centres undefined), the Percent Effect amounted to 4.91%.

For `Cc1ccc(-c2cc(C(=O)N(C)Cc3noc4c3CCCC4)[nH]n2)s1`, the Percent Effect is -10.3%.

On to `O=C(NCc1ccc(N2CCSCC2)cc1)NCc1cc[nH]n1`, for which the Percent Effect is -0.457%.

As for `O=C(NCc1nnc2n1CCC2)c1ccc(Br)s1`, the Percent Effect is -4.78%.

As to `CNC(=O)c1cn2cc(-c3ccccc3Cl)n(CC=C(C)C)c(=O)c2n1`, the Percent Effect was 3.23%.

As to `CNS(=O)(=O)CC(=O)N(C1CC1)C1Cc2ccccc2C1`, the Percent Effect is -3.11%.

For `Cc1ccc2nc(C(=O)N3CC(n4nc(C)cc4C)C3)cn2c1`, the Percent Effect is -4.01%.
